High-throughput results (PubChem)
The list is not random: actives were taken first. Their share in the collection is about 5.4%.
AHR act – human AHR activation; P35869; AHR-responsive luciferase reporter cells, luminescence; activation, % at 5 µM; 320,000 compounds, 2.5% hits; AID 2796; in the data active = activation above about 47%;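 also: 0% = vehicle wells and 100% = reference agonist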
HSF1 inh – HSF1 inhibition; NIH3T3-HGL HSE-luciferase, MG132-induced, luminescence 8 h; stronger effect = lower value; activity change, negative = inhibition, % at 7.5 µM (by protocol); 300,000 compounds, 0.77% hits;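 active = more than half of replicate wells show activity change below -50%, luminescence cut by over half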;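 also: luciferase reports HSF-1 transcriptional activity via heat shock element; 0% = median of DMSO wells and -100% = zero luminescence signal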
FXN GAA850 act – activators of GAA850 frataxin (FXN) promoter; HEK293 lucGAA850 FXN promoter luciferase reporter, 24 h; percent of 10 µM SAHA response; activation, % at 6 µM; 360,000 compounds, 0.56% hits;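 active = activation above the average of all compounds screened plus 3 SD, cutoff fixed separately per campaign, cut at about 7.5% in these data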;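 also: 0% = DMSO wells and 100% = 10 µM SAHA wells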
DAX1 inh – NR0B1 (DAX1) inhibition. P51843. HEK293 Gal4-DAX1 luciferase reporter, luminescence. 340,000 compounds, 0.99% hits. inhibition, % at 6.75 µM;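 active = inhibition above the mean over all tested compounds plus 3 SD, cut at about 4.2% in these data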;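 also: 0% = DAX1-transfected cells with DMSO and 100% = empty-vector control cells with DMSO; inhibition shows as a rise in luminescence from relieved DAX1 repression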
Target sequence (P51843 207-470 limits assumed): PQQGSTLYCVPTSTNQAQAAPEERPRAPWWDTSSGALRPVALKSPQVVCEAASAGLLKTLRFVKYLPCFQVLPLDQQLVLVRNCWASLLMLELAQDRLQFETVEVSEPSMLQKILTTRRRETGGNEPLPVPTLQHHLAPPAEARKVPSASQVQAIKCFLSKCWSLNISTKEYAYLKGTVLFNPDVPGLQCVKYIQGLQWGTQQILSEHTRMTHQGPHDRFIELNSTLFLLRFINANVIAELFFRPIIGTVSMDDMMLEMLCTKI
HSF-1 act – increases HSF-1 driven luciferase reporter signal; NIH3T3-HGL HSF-1 luciferase reporter, MG132, 8 h; 100% = twice DMSO control signal; activation, % at 9 µM; 300,000 compounds, 1.7% hits; AID 504408;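 active = mean replicate activation of at least 50% with a set share of replicates each reaching 50%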;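 also: 0% = median of the neutral control wells and 100% = twice that signal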
Active calls of the source: *; . = no result given.

SMILES | AHR act | HSF1 inh | FXN GAA850 act | DAX1 inh | HSF-1 act
CCCCCCSc1cc(-c2nc3cnccn3c2NCc2ccccc2)ccc1OC | 49* | 0 | 3 | 0 | -9
COc1ccccc1N1CCN(S(=O)(=O)c2ccccc2)CC1 | 3 | 10 | 0 | 2 | 47
CCN(CC(=O)Nc1ccccc1C(F)(F)F)C(=O)CSCc1ccc(C)cc1 | 0 | 8 | 1 | 0 | 2
COc1ccccc1C1CC(c2ccc(Br)cc2)=NN1C(=O)c1cccnc1 (centres undefined) | 63* | 13 | -3 | 0 | -3
O=C(COC(=O)c1ccc(O)cc1)Nc1ccc2c(c1)OCO2 | 2 | . | 0 | -1 | .
CC(C)CC[n+]1ccn(-c2nc3ccccc3nc2[N-]S(=O)(=O)c2ccc(Cl)cc2)c1 | -1 | 9 | 1 | 5.3* | 1
C=CCCN(Cc1ccccc1)S(=O)(=O)c1cc(Br)ccc1Br | 1 | . | 0 | -1 | .
COc1cc2c(cc1OC)CN(c1ccc(F)cc1[N+](=O)[O-])CC2 | 59* | 47 | 6 | -1 | 27
COc1ccccc1CC(=O)c1ccc(OCc2ccccc2)cc1 | 48* | 22 | 4 | 1 | 23
O=C(CSc1ccc(-c2nc3ccccc3[nH]2)cn1)Nc1ccc(S(=O)(=O)NC2CC2)cc1 | 6 | 26 | 2 | -1 | 51*
COc1ccc(CC(C)Nc2cccc(SC)c2)cc1 (centres undefined) | . | -59* | 0 | 1 | -68
O=C(Nc1ccc(F)c(F)c1)c1cnc(-c2ccccc2)nc1-c1ccccc1 | 65* | 0 | 1 | 1 | -16
O=C(CCC(=O)N1CCOc2ccccc21)NCCN1CCOCC1 | -1 | -1 | 1 | 0 | -10
O=C(Cn1nc(-c2ccc(Cl)cc2)ccc1=O)NCc1ccc2c(c1)OCO2 | 54* | -1 | 1 | 1 | 9
COCCCn1c(SCC(=O)NC2CCCCC2)nc2ccccc2c1=O | 1 | 3 | 2 | -1 | -11
Cn1c(SCc2cccc(Br)c2)nnc1-c1ccncc1 | -1 | -3 | 0 | -1 | 3
Cn1cnc2c(=O)[nH]cc([N+](=O)[O-])c21 | 1 | 0 | 1 | -1 | -14
COc1cc(C(=O)Nc2ccc3c(c2)OCO3)c([N+](=O)[O-])cc1OC | 59* | 3 | 2 | 1 | -11
O=C(N/N=C/c1ccc(-c2ccc([N+](=O)[O-])cc2)o1)[C@H]1C[C@@H]1c1ccccc1 | 2 | 13 | 3 | 2 | -12
Cc1nc2ccccn2c1C(=O)NN=C1C2CC3CC(C2)CC1C3 | 48* | 8 | 1 | 0 | 11
CCOC(=O)/C(Sc1nc(-c2ccccc2)cc(-c2ccccc2)c1C#N)=C(\C)O | 0 | 1 | 4 | 1 | 9
N#Cc1ccc(/C=N/NC(=O)c2cc(-c3cccs3)nc3ccccc23)cc1 | 13 | 31 | -3 | -1 | 60*
COCCN(C(=O)COC(=O)C(c1ccccc1)c1ccccc1)c1c(N)n(Cc2ccccc2)c(=O)[nH]c1=O | -2 | -3 | 0 | 0 | -17
CCN(CC)C(=O)c1ccc2c(c1)N(Cc1ccccc1)C(=O)CS2=O (centres undefined) | 0 | -3 | 1 | 4.7* | -2
CN1CCC(C(=O)C(=O)O)C1=O (centres undefined) | . | . | 2 | -1 | .
SMILES | AHR act | HSF1 inh | FXN GAA850 act | DAX1 inh | HSF-1 act
O=C(COC(=O)C1=COCCO1)Nc1ccc2c(c1)OCO2 | 4 | -63* | -1 | 1 | -72
CN(C)/C=N/c1ncn(-c2ncc(C(F)(F)F)cc2Cl)n1 | 2 | 7 | 5 | 4.4* | 27
O=C1CN(c2ccc(F)cc2)C(=S)N1c1ccccc1 | 0 | 10 | 0 | -1 | 22
O=C(COC(=O)C1CCC1)Nc1ccc(Oc2ccccc2)cc1 | 0 | 15 | -1 | 0 | 52*
Cc1ccc(N=C2C(=S)N(c3ccc(C)cc3)C(=N)N2/N=C/c2ccc(Cl)cc2)cc1 | 10 | 67 | 1 | 3 | 108*
CCOc1ccc(NC(=O)CN(C)CC(=O)Nc2cc(Cl)ccc2C#N)cc1OCC | 55* | 3 | 1 | 1 | 27
O=C(O)c1ccc(COc2ccccc2Cl)cc1 | 5 | -5 | 7 | 0 | 4
COc1ccc(C(=O)NNC(=O)COc2ccc(Cl)cc2)c(OC)c1 | 73* | -3 | 1 | 1 | 15
CCOC(=O)CC1COc2ccccc2N1C(=O)c1cccc([N+](=O)[O-])c1 (centres undefined) | 25 | 8 | 1 | -1 | 11
Cc1[nH]n(-c2ccccc2)c(=O)c1N=Nc1cccc([N+](=O)[O-])c1 | 4 | -10 | 0 | 1 | 12
O=C(NCCS(=O)(=O)NC1CCCCC1)c1ccc2c(c1)OCO2 | 4 | 0 | 0 | 0 | -4
